The list shows a part of the results. Active and inactive are the calls of the source.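 The calls were made as follows: active = compounds that raise the fluorescence signal in this interference counterscreen, with EC50 at or below 10 µM; inactive = the rest.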
Assay: optical artefact potency, substrate without enzyme – biochemical, fluorescence intensity, triplicate, artefact control for kallikrein-7 zymogen activator project, dose response (AID 720493);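 also: intact quenched peptide substrate alone read at 355 nm excitation and 520 nm emission; signal is fluorescence gain from T0 to T4 after four hours at room temperature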
Settings: EDANS-DABCYL peptide fluorescence interference, no enzyme

EC50, inactive:
COc1cccc2sc3cc(NCC[C@@H]4CCCN4C)ccc3c(=O)c12 > 69.5 µM, O=C(Oc1c(-c2ccco2)oc2ccccc2c1=O)c1cccnc1 21.2 µM, CN(C(=O)c1cc2c(=O)n3ccccc3nc2s1)C1CCCCC1 > 69.5 µM, COc1c(N2CCN(C(=S)Nc3ccccc3F)C(C)C2)c(F)cc2c(=O)c(C(=O)O)cn(C3CC3)c12 (stereo not drawn) > 69.5 µM, COC(=O)C1=NN(c2ccccc2)C2C(=O)N(c3ccccc3OC)C(=O)C12 (stereo not drawn) > 69.5 µM, O=C(OC1CCOC1=O)c1ccc(-c2nc3ccccc3s2)s1 (stereo not drawn) > 69.5 µM, O=c1c(-c2ccccc2)coc2c(CN3CCOCC3)c(O)ccc12 > 69.5 µM, Cc1cccc(C)c1NC(=O)C(c1ccccc1)N1CC(=O)Nc2ccccc21 (stereo not drawn) > 69.5 µM
